One assay has as its target GRK1. Nature of the assay: pooled miR-30 sensor sort-seq; sequence = guide strand. The following applies: shRNA.
In turn, TTTGCGTAGACAGTTTTGGAGT had a sensor-assay potency score (higher = more potent) of -0.657.

As for TAAACTTCGCCACTATCCCCTC, the sensor-assay potency score (higher = more potent) was -0.678. In turn, TAGACAGTTTTGGAGTCTGGGA showed a sensor-assay potency score (higher = more potent) of -1.3. Sequence TTGTCGCAGGTCTCATCTCTGA registered a sensor-assay potency score (higher = more potent) of -1.13. The same measure, in the same setting: for TTGTCCAGCAGCACGTTCTCGG the value was -0.903; for TTGTTCAGCTTCTTGCAGGCAT, 0.349.

TTGCCGGTCGCCTTCATCTGGC registered a sensor-assay potency score (higher = more potent) of -1.21. Same read-out and setting: for TTAAGGTCCTTGAAGAGGGGGT the value was 0.091. TAGTCCTCGATGTCTTTCCAGA gave a sensor-assay potency score (higher = more potent) of -1.36.

The target in the next assay is GRSF1. The assay is described as above. The following applies: shRNA.
TTCTTCTAAACAGTCCACTATG yielded a sensor-assay potency score (higher = more potent) of -0.687. In turn, ATGTATTCCATTCTCACCGTTG had a sensor-assay potency score (higher = more potent) of -1.12. Still for that read-out and setting: for TATACTTCCACATACCGCTGGC the value was -0.174. On the same count and under the same terms, under TAAGGCTTTCTGCACATCCTGC stands -0.572; under TTTCTTCTTCTAAACAGTCCAC, -0.0512; under TTCTTCTTCTAAACAGTCCACT, -0.559. The same measure, in the same setting: under TTGAGCATCGCTGCAACAGCAT stands -0.486. Turning to TAGCAGTAGGAAAAGATGCGAT, the sensor-assay potency score (higher = more potent) was -0.689. Consider TTCATGTTCTTCAAAGACCATT, for which the sensor-assay potency score (higher = more potent) is -0.97. Same read-out and setting: for TCGATTACCAATTTCTTCCCTG the value was -0.139; for TTATATACTTAGCAGTAGGAAA, -1.31; for TCTGCTTGGAAATATCTCGATG, -0.758.

Another assay deals with GSTO1. The description is as above. The note with it: shRNA.
In turn, TTTTCTTAAAGAACCACTCAGG had a sensor-assay potency score (higher = more potent) of -0.256. TAACTTCATTGCTTCCAGCCGT had a sensor-assay potency score (higher = more potent) of -0.351. In the case of TCTAATAAAGCTTCCTACCAAG, the sensor-assay potency score (higher = more potent) is -0.981.

TTTCTCACTAGTAAGCAGGGCT yielded a sensor-assay potency score (higher = more potent) of 0.254. Same read-out and setting: for TAGAGATAGAATTGCCACCAAA the value was -1.16. The same measure, in the same setting: under AACTCTAAGATCATCTTCTGGC stands -0.0597; under TGAGACTGTGGGATCTTCCTTC, 0.458; under TTATTAGTCAGAACCTCCTCTA, -0.622. Same read-out and setting: for ATATTGATGACTTCATGCCTGA the value was -0.0136; for TCTAAGATCATCTTCTGGCAAG, -0.832; for TAGGCCAGCATAGTCTTCTTTA, -0.878. On to TATTAGTCAGAACCTCCTCTAG, for which the sensor-assay potency score (higher = more potent) is -0.847.

The target in another assay is GTF2H5. The assay is described as above. The following applies: shRNA.
The sequence TATTACAAAGACGTGAGTGTCA came in with a sensor-assay potency score (higher = more potent) of 0.236. AATGATGAACTTCTTCCCCAGG displayed a sensor-assay potency score (higher = more potent) of -1.25. Sequence TCTTGAATGATGAACTTCTTCC yielded a sensor-assay potency score (higher = more potent) of -0.75.

Sequence TACAGCAGAAACTGCTTCATGG showed a sensor-assay potency score (higher = more potent) of -0.967. On the same count and under the same terms, for TGAATGATGAACTTCTTCCCCA the value was -0.103.

TTAATTCACCCACTCGCTCCTG displayed a sensor-assay potency score (higher = more potent) of -0.542. On the same count and under the same terms, under TAACCAATTCTGCTATTACAAA stands -1.59.
Further: reference of the scale not given here.
